In PubChem BioAssay (NCATS) one finds Potency, activity, negative = cell killing and outcome data, which are given here for eight compounds.

Several values for one entry are separate records, joined by “and”; a condition that tells them apart may be missing. Identical values can stand only once. Inconclusive results are not listed. A number with no mark means an inactive call. Activity calls are given as the source filed them. Calls come from the whole dose curve; as a rule, active = well fitted curve in the direction sought with a large enough effect; inconclusive = small, poorly fitted or top-dose-only effect, or another doubt; inactive = no such curve, though single readings can be large; an effect the other way counts as inactive or inconclusive.

One assay concerns MCC-26. Nature of the assay: qHTS assay to identify novel small-molecules to repurpose for Merkel cell carcinoma treatment (AID 1296009). Note: nearly all actives have a fitted effect of over 60% in size. Particulars: MCC and control cell lines, CellTiter-Glo viability, 72 h; series mostly up to 46 µM. In short, it runs like this: (§1)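 Luminescence from CellTiter-Glo, read 10 min after addition at room temperature, reported viability following a 72 hr, 37 degree celsius treatment with NPC or MIPE compounds in titration; values normalized to plate controls.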
(In general: Quantitative high-throughput screening tests each substance at several concentrations.)

The next assay deals with MKL-2. The description is as above. The settings on record: MCC and control cell lines, CellTiter-Glo viability, 72 h; series mostly up to 46 µM. The essentials:
as §1
For orientation: In ATP-based viability assays light output follows the ATP content of the culture.

A further assay has as its system UISO. The assay is described as above. Particulars: MCC and control cell lines, CellTiter-Glo viability, 72 h; series mostly up to 46 µM. In short, it runs like this: as §1
The subject of the next assay is WaGa. The assay is described as above. The settings on record: MCC and control cell lines, CellTiter-Glo viability, 72 h; series mostly up to 46 µM. The essentials:
as §1

The test system of a further assay is JEG-3. Description: Primary qHTS to identify gynecologic anti-cancer compounds using libraries of approved drugs and bioactive compounds (AID 1345084). Note: nearly all actives have a fitted effect of over 55% in size. Particulars: Gynecologic cancer cell panel viability, ATPlite luminescence, 48 h; series mostly up to 57.5 µM. In short, it runs like this:
(§2)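 Cells, 1,000 per well, were allowed to settle for 16 h at 37 C before compound addition. Five concentrations were tested for 48 h, and viability was read by ATPlite luminescence after 15 min at room temperature.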

In the next assay the test system is OV90. The assay is described as above. The settings on record: Gynecologic cancer cell panel viability, ATPlite luminescence, 48 h; series mostly up to 57.5 µM. In short, it runs like this: as §2
The next assay deals with PA-1. The assay is described as above. The settings on record: Gynecologic cancer cell panel viability, ATPlite luminescence, 48 h; series mostly up to 57.5 µM. The essentials: as §2
The next assay has as its system SKOV3. The description is as above. Particulars: Gynecologic cancer cell panel viability, ATPlite luminescence, 48 h; series mostly up to 57.5 µM. In short, it runs like this:
as §2

In a further assay the test system is Tov-21-G. The assay is described as above. Particulars: Gynecologic cancer cell panel viability, ATPlite luminescence, 48 h; series mostly up to 57.5 µM. In short, it runs like this: as §2
The test system of another assay is Tov112D. The description is as above. Particulars: Gynecologic cancer cell panel viability, ATPlite luminescence, 48 h; series mostly up to 57.5 µM. The essentials:
as §2

The nature of assay [1]: Drug repurposing screens with cells derived from glioblastoma tumor samples (AID 1345199). Note: nearly all actives have a fitted effect of over 40% in size. The settings on record: GBM patient neurospheres viability, ATP luminescence, 48 h. The essentials: (§3)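 Primary testing used CD133+ neurospheres from four GBM patients, seven concentrations, 48 h exposure and ATP-based viability; confirmation added three slower-growing patient lines.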

The test system of a further assay is astro. Described as above. The settings on record: viability, ATP luminescence, 48 h; series mostly up to 45.9 µM. The essentials:
as §3

The subject of a further assay is MKL-1. Description: qHTS assay to identify novel small-molecules to repurpose for Merkel cell carcinoma treatment (AID 1296009). Note: nearly all actives have a fitted effect of over 60% in size. Particulars: MCC and control cell lines, CellTiter-Glo viability, 72 h; series mostly up to 46 µM. In short, it runs like this:
as §1

In the next assay the test system is C33A. Nature of the assay: Primary qHTS to identify gynecologic anti-cancer compounds using libraries of approved drugs and bioactive compounds (AID 1345084). Note: nearly all actives have a fitted effect of over 55% in size. Particulars: Gynecologic cancer cell panel viability, ATPlite luminescence, 48 h; series mostly up to 57.5 µM. In short, it runs like this:
as §2

For a further assay, the system named is CASKI. Described as above. The settings on record: Gynecologic cancer cell panel viability, ATPlite luminescence, 48 h; series mostly up to 57.5 µM. The essentials: as §2
Another assay concerns Es-2. The assay is described as above. Particulars: Gynecologic cancer cell panel viability, ATPlite luminescence, 48 h; series mostly up to 57.5 µM. The essentials:
as §2

For another assay, the system named is CAOV3. The description is as above. Particulars: Gynecologic cancer cell panel viability, ATPlite luminescence, 48 h; series mostly up to 57.5 µM. In short, it runs like this: as §2
A further assay has as its system HeLa. Described as above. Particulars: Gynecologic cancer cell panel viability, ATPlite luminescence, 48 h; series mostly up to 57.5 µM. In short, it runs like this: as §2
In the next assay the test system is Hek293T. The assay is described as above. The settings on record: Gynecologic cancer cell panel viability, ATPlite luminescence, 48 h, control line for the selectivity index; series mostly up to 57.5 µM. In short, it runs like this:
as §2

In the next assay the test system is NIH3T3. Description: qHTS assay to identify novel small-molecules to repurpose for Merkel cell carcinoma treatment (AID 1296009). Note: nearly all actives have a fitted effect of over 60% in size. The settings on record: MCC and control cell lines, CellTiter-Glo viability, 72 h; at 44.8 µM (top of the series) unless noted. The essentials:
as §1

The mark [2] stands for this setting: at 46.1 µM (top of the series), tumour line C.
[3] abbreviates: at 20 µM (top of the series), tumour line C.
[4] abbreviates: at 21.2 µM (top of the series), tumour line B.
Where [5] appears, read: at 21.2 µM (top of the series), tumour line D.
% is set by controls: 0 for no effect and ±100 for the full control effect; potency is the fitted concentration of half-maximal effect.

With `CNCC[C@H](Oc1cccc2ccccc12)c1cccs1`, the Potency result in the assay with MCC-26, in the assay with WaGa, in the assay with JEG-3, with PA-1, in the assay on Tov-21-G and in the assay on Tov112D was “inactive” throughout. Further, the Potency in the assay on MKL-2 was 16.8 µM (active) and 18.7 µM (active); in the assay with UISO, 16.6 µM (active); in the assay on OV90, 28.2 µM (active); with SKOV3 it was 20 µM (active); in assay [1] (tumour line A), 3.55 µM (active); in [1] (tumour line B), 28.2 µM (active). Further, the Potency is 17.8 µM (active) in [1] (tumour line D) and 28.2 µM (active) with astro. Further, the activity, negative = cell killing in assay [1] (setting [2]) is -0.487%.
Take `COc1ccc2cc3[n+](cc2c1OC)CCc1cc2c(cc1-3)OCO2`: the Potency entry in the assay on MCC-26 and in the assay with Tov-21-G was “inactive” each time. Also, the Potency was 1.88 µM (active) and 2.96 µM (active) in the assay with MKL-1; 841 nM (active) and 1.48 µM (active) with MKL-2; 9.44 µM (active) and 14.8 µM (active) in the assay with UISO; 2.09 µM (active) with WaGa; 8.91 µM (active) in the assay with C33A; 2.24 µM (active) in the assay on CASKI. In addition, the values for the Potency in the assay on Es-2, in the assay with OV90 and with astro were 15.8 µM (active), 5.62 µM (active) and 6.31 µM (active), respectively.
As for `CCCCOc1ccc(CC(=O)NO)cc1`, the Potency entry in the assay with MCC-26, in the assay on CAOV3, in the assay on CASKI, in the assay with HeLa, with Hek293T and in the assay with OV90 was “inactive” in each case. In the assay on astro, the Potency entry is “inactive”. In addition, the Potency in the assay on UISO is 16.8 µM (active); in [1] (tumour line A), 11.2 µM (active). In addition, the results for the activity, negative = cell killing in [1] (setting [3]), in [1] (setting [4]) and in assay [1] (setting [5]) were 38.6%, -16.2% and -14.5%, respectively.
As to `CC(C)(C)NC(=O)[C@H]1CC[C@H]2[C@@H]3CC[C@H]4NC(=O)C=C[C@]4(C)[C@H]3CC[C@]12C`, the Potency result in the assay with MKL-1, in the assay with MKL-2, in the assay on UISO, with WaGa, with C33A and with CAOV3 was “inactive” throughout. The Potency result with CASKI, with Es-2, in the assay with HeLa, with Hek293T, in the assay on JEG-3 and in the assay with PA-1 was “inactive” throughout. For the same compound, the Potency entry in the assay with Tov-21-G, in the assay on Tov112D and with astro was “inactive” each time. Besides, in the assay on NIH3T3, the compound was classed as inactive. In the assay with SKOV3, the Potency is 12.6 µM (active). The activity, negative = cell killing in [1] (setting [3]) is -3.62%; in assay [1] (setting [4]), -10.8%; in [1] (setting [5]), -2.64%; in [1] (at 21.3 µM (top of the series), tumour line A) it was -15%.
As for `COc1cc(NCc2ccc3nc(N)nc(N)c3c2C)cc(OC)c1OC`, the Potency result with MCC-26, in the assay with CAOV3 and in the assay on SKOV3 was “inactive” in each case. Further, the Potency in the assay with MKL-1 was 29.6 µM (active); in the assay on MKL-2, 18.7 µM (active); with WaGa it was 2.96 µM (active) and 94.4 nM (active); in the assay with Hek293T, 0.1 µM (active); in the assay on PA-1, 0.178 µM (active); in the assay with Tov112D it was 0.1 µM (active).
In the case of `C[C@@H](NCCCc1cccc(C(F)(F)F)c1)c1cccc2ccccc12`, the Potency result in the assay with MKL-1, in the assay on MKL-2, in the assay with UISO, in the assay on JEG-3, with Tov-21-G and with Tov112D was “inactive” each time. Also, the result in the assay on NIH3T3 was inactive. The Potency in the assay with astro was 22.4 µM (active).
On to `COc1cccc(N(C)C(=S)Oc2ccc3c(c2)CCCC3)n1`, for which the Potency result with MKL-1, with MKL-2, in the assay with UISO, with WaGa, in the assay on C33A and with CAOV3 was “inactive” each time. In addition, the Potency entry in the assay with CASKI, with Es-2, with HeLa, in the assay with Hek293T, in the assay on JEG-3 and with OV90 was “inactive” throughout. The Potency result with PA-1, in the assay on SKOV3, with Tov-21-G and in the assay on Tov112D was “inactive” in each case. Further, the activity, negative = cell killing in [1] (setting [2]) is -18.5%. The results for the Potency in assay [1] (tumour line A) and in [1] (tumour line D) were 12.6 µM (active) and 17.8 µM (active), respectively.
With `CCCCS(=N)(=O)CCC(N)C(=O)O` (centres undefined), the Potency result with MCC-26, in the assay on MKL-1, in the assay on UISO and with WaGa was “inactive” each time.
